The results in this text go back to PubChem BioAssay.

Values without a mark were called inactive. For part of these data: Entries with a potency or affinity are not part of this list. Activity calls are given as the source filed them. Unless noted, no rule for the calls is given here.

The nature of assay [1]: antimalarial activity against Dd2 strain (AID 2302;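 active = growth inhibition above 50% at the single 2 µM test dose, taken to imply half-maximal potency below 2 µM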;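 also: 0% = DMSO untreated growth and 100% = chloroquine plus artemisinin killed control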). The following applies: P. falciparum Dd2 in RBCs, LDH growth readout, 72 h; at 2 µM; active compounds read high.
Assay [2] can be described thus: human hepatoma cell viability loss – ATP luminescence, cytotoxicity control for P. falciparum antimalarial project, primary screen (AID 2303;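 active = inhibition above 50%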;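 also: 0% = DMSO wells and 100% = digitonin-killed cells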). The following applies: HepG2 viability, 24-48 h, at 10 µM, active compounds read high.
Assay [3] has as its target L-lactate dehydrogenase (Plasmodium falciparum (isolate CDC / Honduras)) (UniProt Q27743). The assay can be described thus: PfLDH activity inhibition – cell lysate, 3D7 strain, counter-screen for P. falciparum growth inhibition project (AID 2304).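 Also: 0% = vehicle and 100% = reference inhibitor.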 The following applies: P. falciparum 3D7 crude extract, LDH APAD/NBT absorbance; at 2 µM; active compounds read high. A general note: Counterscreens check selectivity or assay interference.

The nature of assay [4]: inhibition of 3D7 malaria parasite growth – strain 3D7 (AID 2306).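 Also: 0% = DMSO wells and 100% = chloroquine plus artemisinin control wells.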 The following applies: P. falciparum 3D7 erythrocytic growth, LDH absorbance, 72 h; at 2 µM; active compounds read high.
Assay [5] has as its target Calcium-dependent protein kinase 1 (Plasmodium falciparum (isolate 3D7)) (UniProt P62344). The assay is described as follows: PfCDPK1 kinase inhibitors, biochemical, TCAMS library (AID 1159585; cut-off not given, nearly all actives have IC50 up to about 0.98 µM;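 also: inhibitors leave more ATP so luminescence rises with inhibition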). As to conditions: recombinant PfCDPK1, Kinase-Glo ATP depletion luminescence.
Assay [6] deals with Plasmodium falciparum protein kinase 6 (PK6, PF3D7_1337100) (UniProt Q8IDW1). The assay can be described thus: PfPK6 kinase inhibitors, biochemical, TCAMS library (AID 1159586). As to conditions: recombinant PfPK6, Kinase-Glo ATP depletion luminescence.
For assay [7], the target named is Protein kinase 7 (PK7), Plasmodium falciparum 3D7 (PF3D7_0213400) (UniProt Q7YTF7). The assay can be described thus: inhibition of Plasmodium PK7 catalytic activity – biochemical, TCAMS antimalarial set, Kinase-Glo luminescence (AID 1159587). As to conditions: recombinant PfPK7, Kinase-Glo ATP depletion luminescence.
Assay [8] deals with Calcium-dependent protein kinase 4 (Plasmodium falciparum (isolate 3D7)) (UniProt Q8IBS5). The assay is described as follows: PfCDPK4 kinase inhibitors, biochemical, TCAMS library (AID 1159588; cut-off not given, nearly all actives have IC50 up to about 0.91 µM). The following applies: recombinant PfCDPK4, Kinase-Glo ATP depletion luminescence. On the technique in general: Kinase-Glo reads ATP consumption through a luciferase reaction.
Calcium-dependent protein kinase 4 (Plasmodium falciparum (isolate 3D7)), sequence (Q8IBS5 whole entry, looked up): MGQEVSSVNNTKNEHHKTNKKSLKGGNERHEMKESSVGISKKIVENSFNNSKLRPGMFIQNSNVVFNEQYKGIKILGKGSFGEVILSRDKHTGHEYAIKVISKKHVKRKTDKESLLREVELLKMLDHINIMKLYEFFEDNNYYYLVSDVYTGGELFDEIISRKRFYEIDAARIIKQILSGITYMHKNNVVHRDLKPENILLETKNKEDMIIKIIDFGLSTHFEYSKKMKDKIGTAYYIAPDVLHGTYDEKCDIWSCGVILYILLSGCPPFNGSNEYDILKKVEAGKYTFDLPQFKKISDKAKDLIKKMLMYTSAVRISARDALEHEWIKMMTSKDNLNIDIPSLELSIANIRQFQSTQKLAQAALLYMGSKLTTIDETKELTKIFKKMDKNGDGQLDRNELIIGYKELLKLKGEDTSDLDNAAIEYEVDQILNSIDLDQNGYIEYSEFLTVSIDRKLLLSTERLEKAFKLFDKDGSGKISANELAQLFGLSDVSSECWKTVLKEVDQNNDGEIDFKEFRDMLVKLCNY

Plasmodium falciparum protein kinase 6 (PK6, PF3D7_1337100), sequence (Q8IDW1 1-305): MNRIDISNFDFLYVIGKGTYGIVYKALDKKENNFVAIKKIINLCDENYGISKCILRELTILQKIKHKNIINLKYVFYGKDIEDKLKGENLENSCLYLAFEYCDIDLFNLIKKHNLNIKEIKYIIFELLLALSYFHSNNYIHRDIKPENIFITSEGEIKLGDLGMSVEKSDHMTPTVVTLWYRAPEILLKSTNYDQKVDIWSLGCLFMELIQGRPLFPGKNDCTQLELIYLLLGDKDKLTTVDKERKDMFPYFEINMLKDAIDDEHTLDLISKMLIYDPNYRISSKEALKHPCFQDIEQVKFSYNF
Calcium-dependent protein kinase 1 (Plasmodium falciparum (isolate 3D7)), sequence (P62344 whole entry, looked up): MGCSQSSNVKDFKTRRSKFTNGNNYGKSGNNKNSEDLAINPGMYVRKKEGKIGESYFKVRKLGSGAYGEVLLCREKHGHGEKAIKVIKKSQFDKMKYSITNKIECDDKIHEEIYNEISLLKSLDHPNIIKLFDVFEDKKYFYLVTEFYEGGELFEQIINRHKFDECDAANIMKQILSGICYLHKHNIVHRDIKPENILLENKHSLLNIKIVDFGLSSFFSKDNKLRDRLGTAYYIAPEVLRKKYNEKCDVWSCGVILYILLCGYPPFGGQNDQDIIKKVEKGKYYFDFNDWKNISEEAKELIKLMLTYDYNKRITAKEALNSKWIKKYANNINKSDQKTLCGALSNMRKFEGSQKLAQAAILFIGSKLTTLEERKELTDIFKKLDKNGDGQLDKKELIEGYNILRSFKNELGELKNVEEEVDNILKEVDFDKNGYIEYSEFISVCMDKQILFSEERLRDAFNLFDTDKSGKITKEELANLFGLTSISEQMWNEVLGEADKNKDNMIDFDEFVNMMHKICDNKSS
L-lactate dehydrogenase (Plasmodium falciparum (isolate CDC / Honduras)), sequence (Q27743 whole entry, looked up): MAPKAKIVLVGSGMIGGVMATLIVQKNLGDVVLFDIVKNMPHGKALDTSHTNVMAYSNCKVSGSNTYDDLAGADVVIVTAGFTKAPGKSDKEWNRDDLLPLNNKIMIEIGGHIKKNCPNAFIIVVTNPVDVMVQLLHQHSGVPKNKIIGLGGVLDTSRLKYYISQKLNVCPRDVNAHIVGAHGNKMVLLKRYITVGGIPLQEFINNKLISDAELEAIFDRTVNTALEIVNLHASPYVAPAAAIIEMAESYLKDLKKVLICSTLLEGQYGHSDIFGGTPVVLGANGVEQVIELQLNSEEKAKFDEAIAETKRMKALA
Protein kinase 7 (PK7), Plasmodium falciparum 3D7 (PF3D7_0213400), sequence (Q7YTF7 1-343): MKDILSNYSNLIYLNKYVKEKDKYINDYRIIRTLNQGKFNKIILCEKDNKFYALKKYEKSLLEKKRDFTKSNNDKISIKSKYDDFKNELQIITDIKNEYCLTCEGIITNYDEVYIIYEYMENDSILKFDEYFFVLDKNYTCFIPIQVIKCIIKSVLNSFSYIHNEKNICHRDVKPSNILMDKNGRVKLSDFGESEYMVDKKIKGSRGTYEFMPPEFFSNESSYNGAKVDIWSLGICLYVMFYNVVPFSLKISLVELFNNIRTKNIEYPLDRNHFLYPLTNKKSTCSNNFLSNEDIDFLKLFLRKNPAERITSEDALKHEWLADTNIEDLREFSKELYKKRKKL

In the case of `CC(C)N1CCC(NCc2ccc(-c3ccc(Cl)cc3)cc2)CC1`, the growth inhibition is 48% in assay [1] and 99% (active) in assay [4]. The inhibition in assay [2] is 50% (active); in assay [3] it was -3%. Besides, the outcome in assay [5], in assay [6], in assay [7] and in assay [8] was inactive.
In the case of `Cc1ccc2nc(-c3ccc(C(=O)NC4CCN(Cc5ccccc5)CC4)s3)[nH]c2c1`, the growth inhibition in assay [1] was 83% (active); in assay [4], 97% (active). The inhibition in assay [2] is 13%; in assay [3] it was -5%. The outcome in assay [5], in assay [6], in assay [7] and in assay [8] was inactive.
As for `Fc1ccc(-c2cncc(Nc3ccncc3)n2)cc1`, the values for the growth inhibition in assay [1] and in assay [4] were 11% and 88% (active), respectively. The results for the inhibition in assay [2] and in assay [3] were 8% and -1%, respectively. In addition, the result in assay [5], in assay [6], in assay [7] and in assay [8] was inactive.

One may read the inhibition as the relative decrease from the control value, in per cent.
